SW480 rerep = induces DNA re-replication in SW480 colon adenocarcinoma cells | SW480 DNA re-replication, Hoechst DNA content imaging, 48 h | Potency, µM (doses to about 46.1 µM), for inactives: at the top dose re-replication activation, actives largely listed as activators | hit rate 1.8% among 340,000; also: potency is read from the fitted curve at half-maximal effect; % of control where 0% means no effect; nearly all actives have a fitted effect of over 55% in size
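Readout is total intensity of Hoechst-stained nuclei, excited at 405 nm and collected at 500-530 nm. Compound treatment lasted 48 hr at 37 C in 5% CO2 before staining.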
DT40 TDP1 CPT = growth inhibition of DT40 Tdp1-/-;hTDP1 cells with camptothecin (screen for TDP1 inhibitors); Potency, µM (doses to about 46.2 µM), for the others: top-dose activity change, negative = growth inhibition, actives largely listed as inhibitors; hit rate 12% among 420,000; chicken DT40 Tdp1-/-;hTDP1 cells + 20 nM CPT, ATP luminescence, 48 h; also: potency is read from the fitted curve at half-maximal effect; % is scaled to controls: 0 for no effect and ±100 for the full control effect; nearly all actives have a fitted effect of over 55% in size
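Cell growth measured by CellTiter-Glo luminescence after a minimum 48 h, 37 C compound exposure with 20 nM CPT in Tdp1-knockout DT40 cells stably expressing hTDP1, seeded 400/well; qHTS titration format.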
IL1B secr inh = inflammasome signaling inhibition, IL-1 beta readout | THP-1 LPS/ATP IL-1B secretion, AlphaLISA, 16 h; hits give low values | activity change, % at 57.5 µM | AID 743279 | hit rate 4.7% among 360,000; in the data active = activity change below about -50%; inconclusive = mostly about -30% to -49%; also: % is scaled to controls: 0 for no effect and ±100 for the full control effect
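Secreted IL-1B measured by AlphaLISA bead assay after 16 h compound exposure of THP-1 cells; compounds (final up to 57.5 uM) added 1 h before LPS (250 ng/mL) and ATP (1.25 mM) stimulation; lower signal means less secretion.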
MCF10A rerep = inducers of DNA re-replication in MCF 10A breast cells; AID 624296; hit rate 2.9% among 350,000; Potency, µM (top dose mostly 46.1 µM), for inactives: top-dose activity, positive = re-replication, usual class: activators; MCF 10A DNA re-replication, Hoechst nuclear intensity, 48 h; also: potency is read from the fitted curve at half-maximal effect; % of control where 0% means no effect; nearly all actives have a fitted effect of over 50% in size
BCR signal inh = inhibitors of chronic active B-cell receptor signaling; ABC-DLBCL IkBa-CBG/CBR reporter, luminescence ratio, 4 h; Potency, µM (series often up to 46.1 µM), for inactives: at the highest dose activity change, negative = inhibition, most hits filed as inhibitors; hit rate 0.05% among 340,000; active = well fitted inhibition curve with a large enough effect in the signal ratio, with a control signal flat, not every such curve was filed as active; inconclusive = small, poorly fitted or top-dose-only effect, or effect the other way, or a change in a side signal; the % refers to the signal ratio;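 also: potency is read from the fitted curve at half-maximal effect; plate controls were basal doxycycline-induced cells for no effect and cells given 10 µM MG132 for full effect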
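TMD8 ABC-DLBCL cells carrying doxycycline-inducible green luciferase fused to IkappaBalpha plus unfused red luciferase were exposed to compounds (up to 46 uM) for 4 hrs at 37C. Activity came from the overlap-corrected green/red luminescence ratio.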
DT40 TDP1 no CPT = qHTS for Inhibitors of human tyrosyl-DNA phosphodiesterase 1 (TDP1): qHTS in cells in absence of CPT | DT40 Tdp1-/- hTDP1 cells, no CPT, ATP luminescence, 48 h | Potency, µM (titrated, usually from 46.2 µM), inactives show at the top dose activity change, negative = growth inhibition, actives largely listed as inhibitors | hit rate 15% among 420,000 | AID 686978, 2013; also: potency is read from the fitted curve at half-maximal effect; % is scaled to controls: 0 for no effect and ±100 for the full control effect; nearly all actives have a fitted effect of over 55% in size
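A cellular qHTS used chicken DT40 cells lacking endogenous Tdp1 but carrying stably transfected human TDP1. Compounds were applied without camptothecin, and cell growth kinetics were judged by ATP-dependent luminescence after ≥48 hr.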
* hit, by the source's call; ? = inconclusive; . = no result shown; [ ] = dose if it differs, or a comment. Shown are actives, neighbours in structure and some others; about 19% of the full set was active somewhere. Unless noted, calls follow the shape of the dose curve; as a rule, active = well fitted curve in the direction sought with a large enough effect; inconclusive = small, poorly fitted or top-dose-only effect, or another doubt; inactive = no such curve, though single readings can be large; an effect the other way counts as inactive or inconclusive.

SMILES	SW480 rerep	DT40 TDP1 CPT	IL1B secr inh	MCF10A rerep	BCR signal inh	DT40 TDP1 no CPT
O=C(N/N=C/C1C(c2ccccc2)C1(Cl)Cl)c1cccc(Cl)c1 (stereo not drawn)	-12%	?	-23	0%	?	?
O=C(NCCc1ccc(Cl)cc1)c1ccc2nc(N3CCOCC3)sc2c1	4%	?	10	21µM*	-9%	?
COc1ccc(S(=O)(=O)N2CCC(C(=O)Oc3ccc(C)cc3)CC2)cc1OC	-360%	-22%	14	-2%	2%	-11%
CC1CN(c2nc(N(C)c3ccccc3)nc(N)c2[N+](=O)[O-])CC(C)O1 (stereo not drawn)	3%	-20%	24	21%	0%	?
CC(C)CN(C(=O)CCCOc1ccc(Cl)cc1Cl)c1c(N)n(Cc2ccccc2)c(=O)[nH]c1=O	19%	?	-24	3%	-2%	26µM*
COc1ccc(CN2C(=O)C(CC(=O)NCC3CCCCC3)CC(C(=O)N(C(C)C)C(C)C)=C2C)cc1 (stereo not drawn)	.	?	7	.	.	?
COc1ccc2ccccc2c1/C=N/NC(=O)c1ccc(C)nc1	-10%	1%	-10	15%	?	?
COc1ccc(NC(=O)C2=CC(c3ccc(C)cc3)=NS(=O)(=O)N2C)cc1	-6%	16µM*	2	8%	5%	23µM*
CCNc1nc(NCc2ccco2)c2ccccc2n1	.	11µM*	.	.	.	11µM*
O=C(O)CCCC(=O)N1CCN(c2nc(-c3ccccc3)c3ccccc3n2)CC1	?	3%	4	6%	6%	?
CN1C(C(=O)Nc2ccc(F)cc2F)=CC(c2ccco2)=NS1(=O)=O	2%	?	7	-1%	-7%	-28%
CCOC(=O)c1ccc(OC(=O)c2cn(-c3ccc(C)cc3)c(=O)c3ccccc23)cc1	.	16µM*	.	.	.	?
O=c1c(S(=O)(=O)c2cccc(Cl)c2)cn(Cc2ccccc2)c2cc(N3CCCCC3)c(F)cc12	.	4%	.	.	.	-6%
CCn1cc(C(=O)N[C@@H](CCSC)C(=O)NCCN2CCOCC2)c(=O)c2cc3c(cc21)OCO3	0%	-15%	44	-4%	0%	20%
N#Cc1cnc(SCCc2ccccc2)nc1N	9%	?	4	9.2µM*	3%	?
NC(=O)CC(NC(=O)c1ccccc1)c1ccc(NCc2ccccc2)c([N+](=O)[O-])c1 (stereo not drawn)	0%	21µM*	-7	9%	-1%	23µM*
COc1ccc(C)cc1NC(=O)NC1CCN(Cc2ccccc2)CC1	7%	23µM*	-20	12%	?	?
Cc1cnc(SCC2CCCO2)nc1C1CCCN(C(=O)c2ccc(S(N)(=O)=O)cc2)C1 (stereo not drawn)	.	6%	.	.	.	?
Cc1ccc(NC(=O)Cn2cnc3sc(C)c(S(=O)(=O)N4CCN(c5ncccn5)CC4)c3c2=O)cc1F	.	-24%	.	.	.	?
NC(=O)COC(=O)c1cccc(S(=O)(=O)N2CCN(c3ccccc3)CC2)c1	-15%	-3%	-23	11%	-1%	?
Cc1ccc([C@@H]2CC(=O)[C@@H]3CN(S(=O)(=O)c4ccc(C)cc4)[C@H](c4ccccc4)C[C@@H]3N2S(=O)(=O)c2ccc(Cl)cc2)cc1	.	-12%	3	.	.	-16%
Cc1ccc(-n2c(CCc3ccccc3)nnc2SCC(=O)NCc2ccccc2)cc1C	10%	?	-57*	?	?	23µM*
COc1cc(/C=C2/SC(=NCc3ccccc3)N(Cc3ccccc3)C2=O)ccc1O	5%	?	-3	5.8µM*	?	?
Cc1nn(Cc2c(F)c(F)c(F)c(F)c2F)c(C)c1NC(=O)c1nn(C)cc1[N+](=O)[O-]	5%	?	36	?	-18%	-17%
C[C@]12CC[C@@H]3c4ccc(O)cc4CC[C@H]3[C@@H]1CC[C@@H]2O	?	?	24	?	?	23µM*
SMILES	SW480 rerep	DT40 TDP1 CPT	IL1B secr inh	MCF10A rerep	BCR signal inh	DT40 TDP1 no CPT
CNc1nc(N)c([N+](=O)[O-])c(Nc2cccc(F)c2)n1	18µM*	?	10	-1%	9%	?
Cc1cc2nc(/N=C(\N)NC(=O)C(C)C)nc(C)c2cc1C	28%	?	-93*	-3%	?	?
O=c1[nH]c(/C(Cl)=C/c2cccc(F)c2)nc2cc(C(F)(F)F)ccc12	-3%	?	8	?	-2%	23µM*
CC(NCCCSc1ccccc1)C(O)c1ccc(O)cc1 (stereo not drawn)	.	?	-18	.	.	?
N#CC(=Cc1ccc(-c2ccccc2)cc1)C(=O)c1ccccc1	.	?	30	.	.	-24%
COc1cc(NC(=O)CNC(c2ccccc2)c2ccccc2)cc(OC)c1OC	-3%	26µM*	-5	-1%	?	21µM*
O=C1CCC[C@@H]2[C@H]3CCC[N+]4([O-])CCC[C@@H](CN12)[C@@H]34 (stereo partly drawn)	-8%	11%	4	0%	-3%	3%
COc1ccccc1CCNC(=O)CCc1c(C)c2cc3c(C)coc3cc2oc1=O	.	16µM*	.	.	.	?
CCOC(=O)c1nc2cc3n(c(CC(C)C)c-2c1C)CC(C)=C3C	1%	21µM*	-2	?	?	?
Cc1cccc(-c2ncc(CN3CCCC(CO)(Cc4ccccc4C)C3)cn2)c1 (stereo not drawn)	0%	23µM*	-3	?	-1%	-25%
O=C(NNC(=O)c1ccc2nonc2c1)Nc1ccc(Cl)cc1	2%	-6%	-3	2%	18%	-27%
CCOc1ccccc1CNCc1c(C(=O)O)n(Cc2ccccc2)c2cc(OC)ccc12	.	?	.	.	.	13µM*
Cc1ccc(-c2cc3nc(-c4ccccc4)cc(NCCCO)n3n2)cc1	.	?	-29	.	.	?
O=S1(=O)CC(N2CCC(Cc3ccccc3)CC2)CN1CCc1ccccc1 (stereo not drawn)	.	?	29	.	.	21µM*
CCn1c(CNC(=O)c2ccc(OC)cc2)nnc1SCC(=O)Nc1cc(C)ccc1C	.	-18%	.	.	.	-15%
CC(C)c1ccc(C(N)=S)cc1	0%	0%	12	-4%	?	26µM*
O=C(CCCN1C(=O)/C(=C/c2ccccc2Cl)SC1=S)Nc1cccnc1	?	4.6µM*	?	?	?	16µM*
COc1ccc(C(=O)NCc2nnc(SC)n2Cc2ccccc2)cc1	11%	-17%	7	10%	5%	-18%
Cc1cc(C)cc(N(C(=O)Cc2cccs2)C(C(=O)NC2CCCCC2)c2ccccn2)c1 (stereo not drawn)	0%	?	-18	9%	-6%	?
c1ccc2c(c1)oc1c(Nc3ccc(CN4CCOCC4)cc3)ncnc12	9%	?	?	16µM*	?	15µM*
Clc1ccc(COc2cccc(CNCc3ccncc3)c2)cc1	-4%	?	-15	15%	2%	18µM*
